In PubChem BioAssay (EPA / NIEHS):
Calls of active or inactive are those of the source. How the source made its calls: active means hit-call score of the fitted dose curve at least 0.9, where 1 is the maximum; inactive means score below 0.9.

How the values were obtained:
[1] = molecular target: CCAAT/enhancer-binding protein beta (Homo sapiens) (UniProt P17676); test: ATG_C_EBP_CIS: Attagene CIS-FACTORIAL HepG2 Assay for human CCAAT/Enhancer Binding Protein (C/EBP) beta (AID 2282927); conditions: HepG2 Attagene cis-factorial transcription factor reporter; actives raise or lower the signal
Sequence of CCAAT/enhancer-binding protein beta (Homo sapiens) (P17676 whole entry, looked up): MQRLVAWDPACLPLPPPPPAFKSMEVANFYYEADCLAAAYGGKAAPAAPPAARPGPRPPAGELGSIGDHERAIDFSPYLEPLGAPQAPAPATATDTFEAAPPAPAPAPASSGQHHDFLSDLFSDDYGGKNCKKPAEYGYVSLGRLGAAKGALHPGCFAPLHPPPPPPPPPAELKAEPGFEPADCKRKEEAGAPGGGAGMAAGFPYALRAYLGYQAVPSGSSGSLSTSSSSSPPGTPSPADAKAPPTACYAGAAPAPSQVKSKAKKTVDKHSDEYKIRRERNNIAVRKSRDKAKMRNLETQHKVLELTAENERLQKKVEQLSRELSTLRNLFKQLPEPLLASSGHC
Method in brief: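 Changes in reporter mRNA, rather than exogenous chimeric receptor activity, reflect native C/EBP signalling in transfected HepG2 cells dosed for 24 h; transcripts are detected by RT-PCR and capillary electrophoresis.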

[2] = ATG_CMV_CIS: Attagene CIS-FACTORIAL HepG2 Assay for human CMV (Internal Marker) (AID 2282928); conditions: HepG2 CMV promoter reporter, transcription factor profiling; actives raise or lower the signal;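 further: endpoint acts as a background internal control marker rather than a target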
Method in brief: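 Fluorescence intensity of RT-PCR-derived reporter fragments, resolved by capillary electrophoresis, gives the signal. HepG2 liver cells bearing transfected cis-element reporters were treated 24 h; activity in either direction was fit relative to DMSO-treated controls.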

[3] = ATG_DR4_LXR_CIS: Attagene CIS-FACTORIAL HepG2 Assay for human Liver X Receptor (LXR), DR4 submotif (AID 2282929); conditions: HepG2 Attagene DR4 cis-reporter, mRNA transcription; actives raise or lower the signal
Method in brief: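 DR4 cis-reporter in HepG2, 24 h exposure. Detection: RT-PCR, 6-FAM labelling, CE fragment analysis. Endpoint fitted bidirectionally, DMSO = baseline.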

[4] = molecular target: Aryl hydrocarbon receptor (Homo sapiens) (UniProt P35869); test: ATG_Ahr_CIS: Attagene CIS-FACTORIAL HepG2 Assay for human Aryl Hydrocarbon Receptor (Ahr) (AID 2282930); conditions: HepG2 AhR cis-factorial reporter transcription; actives raise or lower the signal
Sequence of Aryl hydrocarbon receptor (Homo sapiens) (P35869 whole entry, looked up): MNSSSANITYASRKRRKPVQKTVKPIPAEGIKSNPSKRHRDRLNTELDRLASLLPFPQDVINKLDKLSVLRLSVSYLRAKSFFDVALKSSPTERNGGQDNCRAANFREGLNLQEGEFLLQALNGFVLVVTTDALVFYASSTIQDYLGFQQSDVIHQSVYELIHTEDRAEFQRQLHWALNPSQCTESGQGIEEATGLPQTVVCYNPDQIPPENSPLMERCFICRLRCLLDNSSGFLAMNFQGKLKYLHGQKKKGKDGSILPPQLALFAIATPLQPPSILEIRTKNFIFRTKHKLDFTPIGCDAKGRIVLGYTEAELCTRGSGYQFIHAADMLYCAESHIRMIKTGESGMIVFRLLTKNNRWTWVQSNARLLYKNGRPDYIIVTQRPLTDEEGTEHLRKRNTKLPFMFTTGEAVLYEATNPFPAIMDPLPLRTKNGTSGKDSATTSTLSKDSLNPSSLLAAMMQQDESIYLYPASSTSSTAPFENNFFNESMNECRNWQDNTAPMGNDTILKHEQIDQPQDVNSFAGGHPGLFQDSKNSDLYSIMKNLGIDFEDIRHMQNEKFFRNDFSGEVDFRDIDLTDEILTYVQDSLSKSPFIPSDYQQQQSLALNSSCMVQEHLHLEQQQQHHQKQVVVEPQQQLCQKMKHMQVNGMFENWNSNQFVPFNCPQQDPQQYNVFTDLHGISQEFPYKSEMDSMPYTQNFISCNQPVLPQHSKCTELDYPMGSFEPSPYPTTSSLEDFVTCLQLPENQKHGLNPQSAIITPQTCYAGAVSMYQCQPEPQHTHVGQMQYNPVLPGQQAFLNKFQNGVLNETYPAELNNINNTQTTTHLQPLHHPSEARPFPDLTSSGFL
Method in brief: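 HepG2, transient MRTU (cis) transfection, 24 h exposure. RNA → cDNA → PCR → 6-FAM primer extension → HpaI 2 h 37 C → CE. Fit: bidirectional, DMSO baseline.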

[5] = ATG_AP_2_CIS: Attagene CIS-FACTORIAL HepG2 Assay for human Activator Protein 2 (AP-2) (AID 2282932); conditions: HepG2 AP-2 cis-reporter, Attagene transcription factor profiling; actives raise or lower the signal
Method in brief: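 Endogenous transcription factor activity is reported through transfected multiplex reporter constructs in HepG2, after 24 h of compound exposure. Transcripts were quantified by RT-PCR and capillary electrophoresis of fluorescent fragments. Bidirectional fit against DMSO.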

[6] = ATG_BRE_CIS: Attagene CIS-FACTORIAL HepG2 Assay for human Bone Morphogenetic Protein (BMP) Response Element (BRE) (AID 2282933); conditions: HepG2 BMP response element reporter, Attagene transcription factor profiling; actives raise or lower the signal
Method in brief: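 Gain- or loss-of-signal was derived by bidirectional fitting against DMSO controls. The signal came from reporter mRNA, measured by RT-PCR and capillary electrophoresis, in HepG2 cells transiently carrying multiple reporter units and dosed for 24 h.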

Measured: outcome

CN(C)c1ccc(C=O)cc1
inactive: all assays above
